# Compounds with a hit are over-represented: about 3.9% of the library has one in this group of screens.
# Cardio protect – protects H9c2 cardiomyocytes from peroxide injury; H2O2 injury protection, ATPLite, 2 h; AID 588492; 360,000 compounds, 0.63% hits; protection from H2O2 cell death, % at 20 µM;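 active = compounds giving at least 50% protection of heart cells from peroxide-induced death in the single-dose screen, raw or plate-pattern-corrected value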;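 note: 0% = DMSO wells with peroxide and 100% = DMSO wells without peroxide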
# NTR1 agonist – NTR1 (human) agonism; P30989; NTR1-U2OS beta-arrestin-GFP spot imaging, agonist mode; activation, % at 20 µM; 330,000 compounds, 0.17% hits;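 active = activation at or above 40% of the spot to cytoplasm intensity ratio, with at least 20 cells analyzed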;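 note: 0% = DMSO without peptide and 100% = 100 nM NTR1 peptide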
# Target sequence (P30989 whole entry, looked up): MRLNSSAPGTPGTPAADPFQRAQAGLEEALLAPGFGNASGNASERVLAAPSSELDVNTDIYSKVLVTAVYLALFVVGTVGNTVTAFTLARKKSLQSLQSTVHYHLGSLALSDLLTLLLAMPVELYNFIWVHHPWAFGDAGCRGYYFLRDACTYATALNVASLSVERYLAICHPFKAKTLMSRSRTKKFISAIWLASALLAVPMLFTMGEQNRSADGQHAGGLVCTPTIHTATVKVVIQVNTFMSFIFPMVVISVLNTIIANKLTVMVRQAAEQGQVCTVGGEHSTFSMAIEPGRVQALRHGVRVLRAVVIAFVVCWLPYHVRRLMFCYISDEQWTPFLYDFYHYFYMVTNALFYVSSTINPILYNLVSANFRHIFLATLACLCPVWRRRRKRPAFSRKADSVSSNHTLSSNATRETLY
# ALR inh – human ALR oxidase inhibition via reduced H2O2; P55789; purified ALR, DTT oxidation, H2O2 HRP-luminol luminescence; inhibition, % (test concentration not listed); 290,000 compounds, 3.8% hits;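 active = mean replicate inhibition above about 79%, with every replicate also reaching it, limit read from the data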
# UBC9 SUMO inh – inhibitors of human SUMOylation (UBC9). HTRF SUMOylation assay, SAE1/SAE2 + UBC9, in vitro. inhibition, % at 35 µM. 290,000 compounds, 0.36% hits; in the data active = inhibition above about 50%, passing the limit was not always enough
# * hit, by the source's call; . = not tested or not shown.
SMILES,Cardio protect,NTR1 agonist,ALR inh,UBC9 SUMO inh
O=c1cc(CN2CCN(Cc3ccc(F)cc3)C(CCO)C2)[nH]c2ccccc12 (stereo not given),4,2,.,0
O=[N+]([O-])/C=C/c1c(OCc2ccccc2)ccc2ccccc12,-25,61*,-21,6
COCCSc1ccccc1C(=O)N1CCc2ccccc2C1,1,-1,3,-3
CCOC(=O)C1CCN(S(=O)(=O)c2cccc(-c3csc(C)n3)c2)CC1,-10,0,99*,1
CC(=O)N1CCN(c2ccccc2NC(=O)COc2cc(C)ccc2C(C)C)CC1,66*,4,6,6
O=C(CCN1CCOCC1)NNC(=S)NC(=O)c1ccc(Br)cc1,-1,2,99*,-14
c1ccc(-c2nnc(CN3CCN(c4ccccc4)CC3)o2)cc1,-5,-1,98*,-3
CC1CCC/C(=N/Nc2nc3ccccc3s2)C1 (stereo not given),-20,0,97*,3
Cn1c(N)c(C(=O)NCc2ccccc2)sc1=S,2,-2,81*,-5
Cc1cccc(-n2c(O)c(C=Nc3ccc(O)cc3)c3ccccc3c2=O)n1,20,-1,99*,15
COc1ccc2[nH]c(C(=O)O)c(NS(=O)(=O)c3ccc(C)cc3C)c2c1,3,-1,98*,6
CCOC(=O)c1cccc(NC(=O)CCn2nc(C)c(S(=O)(=O)N3CCCCC3)c2C)c1,2,1,-6,8
Cn1c(-c2ccccc2)cnc1SCC(=O)N1CCCc2ccccc21,-4,2,7,14
Cc1cc(=O)[nH]c(SCc2cccc(Br)c2)n1,-19,0,-16,-1
O=C(O)c1ccc(-n2c(O)c(C=C3N=c4ccccc4=N3)sc2=S)cc1,6,0,99*,0
C[C@]12C(=O)N(c3ccccc3)C(=O)N1[C@@H]1c3ccccc3OC[C@@H]1[C@H]2c1ccccc1,4,4,-6,8
Cc1cccc(OCC(=O)NCCCNC(=O)c2cnccn2)c1,-4,1,-6,4
O=C(CSc1nc2nccnc2c(=O)n1Cc1cccs1)Nc1ccccc1,16,1,98*,.
COc1ccccc1NC(=O)Nc1ccnn1Cc1cccs1,2,-1,-14,78*
COc1c(C)cc(C(=O)C2CCCN(Cc3cccc4nccnc34)C2)cc1C (stereo not given),-2,1,1,1
COc1cc(NC(=O)C2CCCN(S(=O)(=O)c3cnc[nH]3)C2)cc(OC)c1 (stereo not given),0,0,98*,-5
CC1(C(=O)Nc2ccc3c(c2)OCO3)CCN1C(=O)c1ccccc1 (stereo not given),-1,.,.,.
CC(=O)Nc1cccc(N=NN2CCCCC2)c1,-5,0,88*,16
Cc1nnc2sc(SCC(=O)Nc3ccc(Br)cc3)nn2c1=O,2,2,97*,-23
Cc1nn(-c2ncc(C(F)(F)F)cc2Cl)c(=O)n1-c1ccc(F)cc1,4,2,-13,4
SMILES,Cardio protect,NTR1 agonist,ALR inh,UBC9 SUMO inh
COC(=O)c1cc(OC)c(OC)cc1NC(=O)CCc1ccc(C)o1,0,0,6,4
COc1ccc(-c2nn(C)c(=O)c3ccccc23)cc1NC(=O)COc1ccc(C)cc1,-9,9,-7,-31
C[C@H](CO)N1C[C@H](C)[C@@H](CN(C)S(=O)(=O)c2ccc(F)cc2)Oc2ccc(NC(=O)Nc3ccccc3)cc2C1=O,18,0,-1,.
O=C(C1CCC1)N1CCN(c2ccc(Cl)cc2)CC1,4,0,93*,4
COc1ccc(S(=O)(=O)Cc2ccc(C(=O)N3CCN(c4ccccc4)CC3)o2)cc1,7,2,89*,-6
S=c1[nH]nc(-c2cccc(Cl)c2)n1/N=C/c1ccco1,.,0,97*,-4
O=C(COc1cccc(NC(=O)c2cccc([N+](=O)[O-])c2)c1)c1ccc(F)cc1,78*,1,-1,0
O=C(NCC1CCCO1)C(c1ccc(F)cc1)N(C(=O)Cn1nnc(-c2ccc(F)cc2)n1)c1cccc(O)c1 (stereo not given),56*,2,0,13
CCn1c(-c2cc(-c3ccc(C)cc3)nc3ccccc23)n[nH]c1=S,-9,2,.,-24
CCOC(=O)CSc1nc2cc(OC)ccc2cc1C#N,-10,1,.,-11
CC(C)c1nnc(NC(=O)CCC(=O)NC2CCCCCCC2)s1,1,1,-3,-10

# Source: PubChem
